Hit rate of the full screen: of about 220,000 compounds, about 2,000 (0.91%) were called active. Inconclusive results (about 2%) are left out. The list is a sample of the results. Results with a measured potency or affinity are listed apart. A number with no mark means an inactive call. Cut-off read from the data, not from the text of the source: inconclusive = inhibition above about 80% without an active follow-up result; inactive = below that; test concentration not stated here.

This test is described as follows: M. tuberculosis H37Rv growth inhibitors, H37Rv strain (AID 1626).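 Note: bacteria incubated seven days before Alamar blue readout; 0% = bacteria only wells and 100% = bacteria with antibiotic wells.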 The conditions noted are these: active compounds read high, concentration not given here.
For `COc1cc(OC)c(Nc2cc(C)nc3nc(C)nn23)cc1Cl`, the inhibition is 10.9%.
The value for `COc1ccccc1N1CCN(C(c2ccc(Cl)cc2)c2nnnn2C(C)(C)C)CC1` (stereo not given) was 3.99%; that for `COc1ccc(-n2c(O)c(C=Nc3c(C)n(C)n(-c4ccccc4)c3=O)c(=O)[nH]c2=O)cc1` was 6.56%; that for `CN(c1ccc(C(=O)N2CCN(Cc3ccc4c(c3)OCO4)CC2)cc1)S(=O)(=O)c1ccccc1` was 7.14%.
On to `O=C(Nc1cccc(NC(=S)NC(=O)c2cccs2)c1)c1ccccc1`, for which the inhibition is -2.28%.
`CSc1cccc(NC(=S)N(CCC(C)C)C2CCN(C(C)=O)CC2)c1`: the inhibition was -6.61%.
In the case of `CC(N)C(=O)c1ccco1` (stereo not given), the inhibition was -3.4%.
In the case of `COc1ccccc1NC(=S)NNC(=O)c1cc(C)nn1C`, the inhibition is -9.1%.
For `COc1ccccc1-n1c(CNc2ccc(F)cc2)nnc1SCC(=O)Nc1cc(C)on1`, the inhibition is -4.09%.
For `Cc1cc(NC(=O)CSc2nnc(-c3ccoc3C)o2)no1`, the inhibition is 4.02%.
Under `Cc1cc(NC(=O)CSc2ccc3c(c2)OCCO3)no1` stands -5.76%.
On to `O=C(CSc1nnc(-c2ccc(O)cc2)o1)Nc1ccc2c(c1)OCCO2`, for which the inhibition is -0.38%.
Under `COc1ccc(-c2nnc(SCC(=O)Nc3cc(F)ccc3C)o2)cc1` stands -6.49%; under `COc1ccccc1-c1nnc(SCC(=O)Nc2c(Cl)cccc2Cl)o1`, -3.32%; under `COc1ccc(-c2nnc(SCC(=O)Nc3nncs3)o2)cc1`, 1.2%.
The value for `Cc1ccc(NCc2nnc(SCC(=O)Nc3cc(C)on3)n2C)cc1` was -5.91%; that for `Cc1cccc(NN=C2c3ccccc3-c3ccccc32)c1` was 1.34%.
Turning to `Cc1cc(C)nc(SCc2nnc(SCC(=O)Nc3ccc(C)c(C)c3)o2)n1`, the inhibition was 0.69%.
Under `Cc1ccc(-c2nn3c(C)nnc3s2)cc1NC(=O)c1ccc(-c2ccc(Cl)cc2Cl)o1` stands -7.97%; under `Cc1ccccc1CSCC(=O)NC1CCCC1`, 3.78%; under `Cc1ccccc1NC(=S)N(C)Cc1cn(C)c2ccccc12`, 2.82%.
Under `O=C(CSc1nnc(-c2ccc(F)cc2)o1)NC1CCCCC1` stands -0.23%.
For `COc1ccc(CCNC(=O)CSc2nnc(-c3ccc(F)cc3)o2)cc1OC`, the inhibition is -1.7%.
Under `O=C(O)CCc1nn2c3ccccc3n(CCO)c2nc1=O` stands 2.12%; under `S=c1[nH]cnc2scc(-c3ccc(Cl)cc3)c12`, 76.4%.
`Cc1ccc(-c2csc3nc[nH]c(=O)c23)cc1`: the inhibition is -5.48%.
Under `Nc1nc(NC(=O)/C=C/c2ccccc2)nn1-c1ccccc1` stands -0.46%; under `CCCn1c(NCc2ccco2)nc2ccccc21`, -3.29%; under `O=C(Nc1nc2ccccc2n1Cc1ccc(Cl)cc1)c1ccco1`, 16.1%.
Consider `Cn1c(C(C#N)C(=O)Cc2cccc3ccccc23)nc2ccccc21` (stereo not given), for which the inhibition was -15.5%.
Under `O=C(Nc1nc2ccccc2n1CCN1CCCCC1)c1ccco1` stands 6.64%; under `COc1ccc(/C=C/C(=O)Nc2nc(N)n(-c3ccccc3)n2)cc1`, 6.8%; under `Cc1ccc(Cn2c(NS(=O)(=O)c3ccccc3)nc3ccccc32)cc1`, 84.8%.
Under `Cn1c(C(C#N)C(=O)c2sc3ccccc3c2Cl)nc2ccccc21` (stereo not given) stands 94.3%; under `CC(O)C1C(=O)OC2(C)CC(C)(C)NC(=S)N12` (stereo not given), -6.84%.
The value for `CCOC(=O)c1c(NC(=O)CC)sc(C(C)=O)c1C` was 2.45%.
For `O=C(NN=C1CCCCCC1)c1c[nH]c2ccccc12`, the inhibition was -1.9%.
The value for `Cn1c2c(c(=O)n(C)c1=O)CN(CCc1ccccc1)CN2` was -1.68%; that for `Cc1cc(C)nc(Nc2nc(=O)c3ccccc3s2)n1` was -3.37%.
Under `NC(=O)[C@@H]1CCOc2c(I)cc([N+](=O)[O-])cc2C(=O)N[C@@H](CO)C(=O)NCC(=O)N1` stands -8.7%; under `CC(=O)N1NC(=Nc2ccccc2)SC1(C)C`, -6.07%.
Under `O=C(CN1CCCC1)NCC12CC3CC(CC(C3)C1)C2` stands -7.14%; under `COCCNC(=O)C(c1ccc(Cl)cc1)N(CCOC)C(=O)CCC(=O)Nc1nccs1` (stereo not given), -6.72%; under `Cc1cc(C)cc(N(C(=O)CCC(=O)Nc2ccccn2)C(C(=O)NC(C)C)c2ccc(O)cc2)c1` (stereo not given), 4.72%.
`Nc1nc(SCc2ccc(Cl)cc2Cl)ns1`: the inhibition was 28.5%.
The value for `Nc1nc(NC(=O)c2ccccc2)nn1-c1ccccc1` was -1.03%; that for `Nc1nc(NC(=O)c2ccco2)nn1-c1ccccc1` was -7.46%.
`COc1ccc(/C=N/NC(=O)c2ccn[nH]2)cc1Cn1nc(C)c([N+](=O)[O-])c1C`: the inhibition was 1.53%.
With `O=C(Cc1ccccc1[N+](=O)[O-])N1CCc2ccccc2C1`, the inhibition is -4.17%.
Under `CC(OC(=O)CCCOc1ccccc1)C(=O)NC(N)=O` (stereo not given) stands -2.98%; under `Cc1cc(C2=NNC(=NC3CC3)SC2)c(C)n1-c1ccccc1F`, -4.49%.
With `COCCCN=C1NN=C(c2cc(C)n(Cc3ccco3)c2C)CS1`, the inhibition was -3.28%.
Under `COCC(C)N=C1NN=C(c2cc(C)n(Cc3ccccc3Cl)c2C)CS1` (stereo not given) stands 5.76%; under `COCCCN=C1NN=C(c2cc(C)n(-c3ccccc3)c2C)CS1`, -2.89%.
For `O=C(OCC(=O)N1c2ccccc2Sc2ccccc21)C1CC(=O)N(Cc2ccco2)C1` (stereo not given), the inhibition is 3.33%.
The value for `Brc1ccc(-c2c[n+]3c(n2-c2ccccc2)SCC3)cc1` was 1.71%; that for `CCOc1ccccc1CNC(=O)CCN1C(=O)COc2ccccc21` was 4.08%; that for `CCOC(=O)C1=C(c2ccccc2)NC(=O)NC1c1ccc(OC)c(OC)c1` (stereo not given) was -0.28%.
The value for `CCOC(=O)C1=C(c2ccccc2)NC(=O)NC1c1ccc(OCC#N)c(OC)c1` (stereo not given) was 2.6%; that for `N#Cc1nc(-c2ccccc2F)oc1NC1CCCCC1` was 3.24%; that for `CN(CC(=O)Nc1ccc(Cl)c(Cl)c1)C(=O)/C=C/c1ccc(F)cc1` was -5.59%.
The value for `CN(CC(=O)Nc1ccc(C#N)cc1)Cc1ccc(Cl)c(Cl)c1` was 11.2%; that for `CCOP(=O)(OCC)C(Nc1cccc(C(F)(F)F)c1)c1ccc(F)cc1` (stereo not given) was 0.98%; that for `C=CCN=C1NN=C(c2ccc3c(c2)OCCO3)CS1` was -5.3%.
On to `c1cc2c(cc1C1=NNC(=NC3CC3)SC1)OCCO2`, for which the inhibition was -0.26%.
For the compound `COc1ccccc1NS(=O)(=O)c1cc(NC(=O)c2ccco2)ccc1N1CCOCC1`, the inhibition is 9.4%.
Turning to `O=c1[nH]c(=O)n(C2CCCCC2)c(O)c1C1NCCc2ccccc21` (stereo not given), the inhibition was -2.63%.
The value for `COc1cc(NC(=S)Nc2ccccn2)cc(OC)c1` was 14.7%; that for `Cc1cc(C)c(C)c(S(=O)(=O)N2CCN(C(=S)NCC3CCCO3)CC2)c1C` (stereo not given) was 9.9%.
The value for `O=C(Nc1ccccc1O)c1ccc(Cl)cc1` was -5.68%; that for `COc1ccc(C(=O)Nc2cc(Cl)ccc2OC(=O)c2ccc(OC)cc2)cc1` was -1.73%; that for `CN(C)S(=O)(=O)c1cccc(C(=O)OCC(=O)NC2CCCc3ccccc32)c1` (stereo not given) was 2.51%.
For `O=C(CSc1nc2ccccc2c(=O)n1-c1ccccc1)N1CCC1`, the inhibition was -2.38%.
As for `Cc1ccc(Oc2ccc(C(F)(F)F)cc2[N+](=O)[O-])c([N+](=O)[O-])n1`, the inhibition is 3.08%.
With `O=C(Nc1ccc(F)cc1)c1ccccc1Oc1ccc(C(F)(F)F)cc1[N+](=O)[O-]`, the inhibition is -1.92%.
For the compound `OCCC1CN(Cc2cnc(-c3ccccc3)s2)CCN1C1CCCCC1` (stereo not given), the inhibition was 2.22%.
`Cc1cc(C2=NNC(=Nc3ccccc3)SC2)c(C)n1C`: the inhibition is 0.04%.
The value for `Fc1ccc(N=C2NN=C(c3cc(F)ccc3F)CS2)cc1` was 9.64%; that for `COCCn1c(C)cc(C2=NNC(=Nc3ccc(OC)cc3)SC2)c1C` was -6.04%; that for `Cc1cccc(N=C2NN=C(c3ccc4c(c3)OCCO4)CS2)c1` was 6.79%.
For the compound `COc1ccc(N=C2NN=C(c3ccc4c(c3)OCCO4)CS2)cc1`, the inhibition is -3.14%.
On to `Cc1ccc(C2=NNC(=Nc3ccc(F)cc3)SC2)cc1`, for which the inhibition was 5.11%.
The value for `O=C(CCC1CCCCC1)NNC(=O)c1cnccn1` was 22.5%; that for `CCCS(=O)(=O)c1csc(C(=O)OC)c1N` was -5.25%.
Under `CS(=O)(=O)c1ccc(C(=O)OCC(=O)NC2CCS(=O)(=O)C2)cc1[N+](=O)[O-]` (stereo not given) stands 2.59%.
For `CC(C)c1ccc(/C=N/NC(=O)c2nnn(-c3nonc3N)c2CSC2=NCCS2)cc1`, the inhibition is -0.79%.
For `COc1cc(C(=O)N2CCN(S(=O)(=O)c3ccc(F)cc3)CC2)cc(OC)c1OC`, the inhibition was -4.16%.
Under `CCOC(=O)N1C2=NC(C(=O)OC)=C(C(=O)OC)[C@@H]3N(C)c4ccc(OC)cc4[C@]23C[C@H]1C(=O)OC` stands 5.46%; under `CN1CCc2ccccc2CC1=O`, 1.98%; under `N#CC1=C2SCC(O)(c3ccccc3)N2C(=O)CC1c1cccs1` (stereo not given), 3.45%.
In the case of `N#CC1=C2SCC(O)(c3ccccc3)N2C(=O)CC1c1ccccc1` (stereo not given), the inhibition was -11.4%.
Turning to `COC(=O)CSc1nnc(CNC(=O)c2ccccc2F)n1-c1ccccc1`, the inhibition is -1.52%.
Under `Cc1cccc(N2CCN(C(=O)c3ccncc3)CC2C)c1` (stereo not given) stands -7.46%; under `Cc1cccc(N2CCN(C(=O)c3cc(C)oc3C)CC2C)c1` (stereo not given), 4.99%; under `Cc1cc(C)cc(NC(=S)/C(=C(\[O-])c2ccc(Cl)cc2Cl)[n+]2ccccc2)c1`, 6.94%.

The values are drawn from PubChem BioAssay AID1626 (SRMLSC, 2009).
